# Data as given in PubChem BioAssay.
# Several values for one entry are separate records, joined by “and”; a condition that tells them apart may be missing. Identical values can stand only once. For some of these results: Results with a measured potency or affinity are listed apart. Activity calls are given as the source filed them.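 How the source made its calls, unless noted: active means compounds killing one labelled cell type while sparing the other, by normalised counts and ratio limits, not self-fluorescent; inactive means the rest.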
# Experiments:
# [1] = polyglutamine-triggered caspase-3 activation inhibitors, cell-based (AID 1583); conditions: polyglutamine-induced caspase-3 activation, cell assay; stronger effect = higher value;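 tested at 10 µM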
# [2] = suppressors of polyQ aggregation in yeast, 75Q-TubU reporter (AID 1593); conditions: Yeast 75Q polyglutamine aggregation reporter
# [3] = rescue of polyQ-huntingtin neuronal dysfunction in worms, whole organism, C. elegans mechanosensory neurons, N-terminal huntingtin (AID 1599); conditions: touch response, stronger effect = higher value
# [4] = inhibitors of mitochondrial cytochrome c release, biochemical, purified mitochondria (AID 1603); conditions: stronger effect = lower value;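 further: mouse liver mitochondria challenged with calcium chloride; signal normalized to the plate average as 100%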
# [5] = inhibitors of polyQ protein aggregation (AID 1604); conditions: polyglutamine-induced protein aggregation inhibition assay; stronger effect = higher value; tested at 2.5 µM
# [6] = enhancers of glutamate uptake in motor neurons, MN-1 cell line (AID 1612); conditions: MN-1 motor neuron cells, stronger effect = higher value;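 further: tested at 1 µM final; 0% = mean of DMSO vehicle wells on each plate; positive means more glutamate uptake than control and negative means less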
# [7] = reducers of polyQ inclusions in PC12 cells, cell-based, NGF-treated PC12, GFPQ80 (AID 1614); conditions: PC12 NGF-treated GFP-polyQ80 inclusion reduction;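 further: lower means fewer inclusions and 0 means no inclusions at all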
# [8] = suppressors of polyglutamine aggregation in yeast, 75Q-TubH (AID 1616); conditions: S. cerevisiae 75Q-TubH polyglutamine aggregation suppression; stronger effect = higher value
# [9] = liver-stage malaria parasite growth inhibition, primary screen, cell-based, HepG2, luciferase luminescence, HepG2 viability (AID 624349; in the data active means parasite load remaining mostly below about 12%, no sharp cut-off; inactive means mostly above about 10%;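 further: 100% = mean of DMSO negative control wells on the same plate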); conditions: P. berghei liver stage in HepG2, luciferase luminescence, concentration not given here; parasite load remaining: stronger effect = lower value; viability: measured here: HepG2 viability without parasites
# [10] = biological target: 6-phosphogluconate dehydrogenase, decarboxylating (Homo sapiens) (UniProt P52209); experiment: 6PGD enzyme inhibitors, primary screen, biochemical, human, recombinant enzyme, NADPH absorbance (AID 1159550;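 active means at least 20% inhibition of 6-phosphogluconate dehydrogenase activity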); conditions: recombinant 6PGD, NADPH absorbance 341 nm; at 10 µM; stronger effect = higher value
# [11] = differential killing of epithelial or mesenchymal cells, primary screen, imaging, PC-3E GFP, TEM4-18 mCherry, co-culture (AID 1345086); conditions: imaging cell counts, at 1 µM; for red/green cell ratio (normalised): actives lie on both sides, counts scaled to control wells, 1 = unselective;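 on all read-outs here: cells exposed to compound for 72 h before imaging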;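 on red/green cell ratio (normalised): normalised mesenchymal count divided by normalised epithelial count so high means epithelial killing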
# [12] = biological target: NAD(+) hydrolase SARM1 (Homo sapiens) (UniProt Q6SZW1); experiment: SARM1 TIR NADase inhibitors, cell lysate, NAD-Glo luminescence (AID 1508614;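 active means compound whose remaining NAD level is above about 45 nM, limit read from the data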); conditions: SAM-TIR HEK293T lysate NADase, at 1 µM, stronger effect = higher value
# [13] = biological target: Mitogen-activated protein kinase 7 (Homo sapiens) (UniProt Q13164); experiment: ERK5 transactivation activators in reporter cells, primary screen, cell-based, HTS (AID 1508626;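 active means luciferase signal above three times the same-plate solvent-only control wells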;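 further: luciferase driven by Gal4-ERK5 fusion binding five Gal4 sites before minimal TATA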); conditions: HeLa Gal4-ERK5 transactivation, 18 h, at 5 µM, stronger effect = higher value
# [14] = sensitizers of A549 cells to miR-34 induction, primary screen, imaging, A549 dox-inducible miR-34, nuclei and caspase counts (AID 1347080;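 active means compounds whose cell count with miR-34 switched on is under 0.7 times the count with it off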); conditions: A549 miR-34 inducible, Hoechst nuclei count, 48 h
# [15] = measured here: epithelial PC-3E GFP cell survival
# [16] = measured here: mesenchymal TEM4-18 mCherry cell survival
# Sequence of 6-phosphogluconate dehydrogenase, decarboxylating (Homo sapiens) (P52209 whole entry, looked up): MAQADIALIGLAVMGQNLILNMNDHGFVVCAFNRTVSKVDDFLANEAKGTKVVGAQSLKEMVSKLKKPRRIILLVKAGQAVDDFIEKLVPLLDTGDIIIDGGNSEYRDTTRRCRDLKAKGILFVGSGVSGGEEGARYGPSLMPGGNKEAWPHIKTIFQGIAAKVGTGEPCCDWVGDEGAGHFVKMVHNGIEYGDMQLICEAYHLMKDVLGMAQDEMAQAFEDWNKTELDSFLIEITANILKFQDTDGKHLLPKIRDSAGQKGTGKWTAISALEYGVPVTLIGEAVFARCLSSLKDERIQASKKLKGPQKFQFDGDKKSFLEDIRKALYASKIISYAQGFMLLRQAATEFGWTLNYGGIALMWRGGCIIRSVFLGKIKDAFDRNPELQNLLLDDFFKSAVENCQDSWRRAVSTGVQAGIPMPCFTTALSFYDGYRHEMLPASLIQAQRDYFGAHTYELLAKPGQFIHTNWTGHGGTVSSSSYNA
# Sequence of NAD(+) hydrolase SARM1 (Homo sapiens) (Q6SZW1 whole entry, looked up, the tested form may be a part): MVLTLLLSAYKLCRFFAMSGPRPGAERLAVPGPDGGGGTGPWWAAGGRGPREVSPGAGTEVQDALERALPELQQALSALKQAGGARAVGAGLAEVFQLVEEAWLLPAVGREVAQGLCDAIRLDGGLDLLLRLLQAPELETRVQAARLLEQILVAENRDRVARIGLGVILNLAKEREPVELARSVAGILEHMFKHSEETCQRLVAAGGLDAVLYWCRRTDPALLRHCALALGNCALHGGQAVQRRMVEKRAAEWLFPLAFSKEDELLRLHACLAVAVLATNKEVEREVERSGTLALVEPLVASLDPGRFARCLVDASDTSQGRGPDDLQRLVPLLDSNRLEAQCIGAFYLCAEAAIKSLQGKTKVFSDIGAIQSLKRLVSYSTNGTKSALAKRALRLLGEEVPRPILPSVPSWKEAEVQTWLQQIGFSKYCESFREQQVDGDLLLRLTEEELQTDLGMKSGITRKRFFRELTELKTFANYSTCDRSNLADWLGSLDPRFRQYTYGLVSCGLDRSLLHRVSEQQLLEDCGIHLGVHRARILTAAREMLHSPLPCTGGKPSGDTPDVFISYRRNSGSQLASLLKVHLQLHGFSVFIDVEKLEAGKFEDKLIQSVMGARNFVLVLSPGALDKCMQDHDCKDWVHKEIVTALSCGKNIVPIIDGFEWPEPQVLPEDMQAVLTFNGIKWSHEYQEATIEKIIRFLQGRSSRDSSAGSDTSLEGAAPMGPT
# Sequence of Mitogen-activated protein kinase 7 (Homo sapiens) (Q13164 whole entry, looked up, the tested form may be a part): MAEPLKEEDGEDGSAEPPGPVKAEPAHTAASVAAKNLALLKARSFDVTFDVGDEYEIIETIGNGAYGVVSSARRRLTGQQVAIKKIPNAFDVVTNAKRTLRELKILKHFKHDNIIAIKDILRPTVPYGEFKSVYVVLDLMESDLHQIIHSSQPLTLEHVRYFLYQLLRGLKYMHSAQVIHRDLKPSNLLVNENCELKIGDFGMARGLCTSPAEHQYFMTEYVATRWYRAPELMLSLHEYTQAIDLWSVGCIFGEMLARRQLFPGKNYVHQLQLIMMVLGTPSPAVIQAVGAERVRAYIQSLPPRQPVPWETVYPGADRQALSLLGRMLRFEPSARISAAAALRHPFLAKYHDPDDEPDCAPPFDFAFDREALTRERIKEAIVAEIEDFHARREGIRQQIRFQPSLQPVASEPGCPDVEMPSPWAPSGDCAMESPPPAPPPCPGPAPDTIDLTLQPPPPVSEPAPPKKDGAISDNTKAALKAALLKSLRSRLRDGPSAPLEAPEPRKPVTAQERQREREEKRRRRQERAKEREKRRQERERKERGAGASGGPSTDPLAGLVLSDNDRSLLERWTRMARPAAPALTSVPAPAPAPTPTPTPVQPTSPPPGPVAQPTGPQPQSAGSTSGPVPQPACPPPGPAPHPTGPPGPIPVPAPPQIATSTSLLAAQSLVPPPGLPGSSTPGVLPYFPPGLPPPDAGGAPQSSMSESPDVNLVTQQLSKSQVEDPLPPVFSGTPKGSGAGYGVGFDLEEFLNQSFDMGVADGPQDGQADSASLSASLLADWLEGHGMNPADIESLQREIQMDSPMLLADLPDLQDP
smiles,measurement,setting,value
NCC(O)CC(=O)O (stereo unspecified),inhibition,[1],11.2%
same,score,[2],1.7
same,rescue above control,[3],-10.6
same,cytochrome c release ratio,[4],1.09
same,inhibition of aggregation,[5],57.7%
same,glutamate uptake change,[6],9.66%
same,inclusion score,[7],2
same,aggregation suppression score,[8],1.63
same,parasite load remaining,[9],157% (inactive)
same,viability,[9],91.4%
same,inhibition,[10],-18.3% (inactive)
same,red/green cell ratio (normalised),[11],0.75 (inactive)
same,normalised cell number,[11]; [15],1.28
same,normalised cell number,[11]; [16],0.96
same,remaining NAD,[12],10 nM (inactive)
same,luciferase signal,[13],44 AU (inactive)
CN1CC(=O)N=C1N,inhibition,[1],-27.2%
same,score,[2],1.33
same,rescue above control,[3],-3.62
same,cytochrome c release ratio,[4],0.51
same,inhibition of aggregation,[5],97.4%
same,glutamate uptake change,[6],32%
same,inclusion score,[7],2
same,aggregation suppression score,[8],1.7
same,inhibition,[10],10.8% (inactive)
same,red/green cell ratio (normalised),[11],1.04 (inactive)
same,normalised cell number,[11]; [15],0.96
same,normalised cell number,[11]; [16],1
same,remaining NAD,[12],10 nM (inactive)
same,luciferase signal,[13],68 AU (inactive)
COc1ccc2c(c1OC)C(=O)O[C@H]2[C@H]1c2c(cc3c(c2OC)OCO3)CCN1C,parasite load remaining,[9],93.3% (inactive) and 73.1% (inactive)
same,viability,[9],64.7% and 94.8%
same,inhibition,[10],4.17% (inactive)
same,red/green cell ratio (normalised),[11],1.15 (inactive)
same,normalised cell number,[11]; [15],1.08
same,normalised cell number,[11]; [16],1.24
same,fold change,"[14]; stronger effect = lower value, cell number ratio, induced over uninduced",0.877 (inactive)
same,fold change,[14]; measured here: relative caspase fold change +Dox/-Dox,1.33
same,cell count,"[14]; measured here: total cells with miR-34 induction, stronger effect = lower value",8940
same,cell count,[14]; measured here: total cells without miR-34 induction,10200
CC(=O)Nc1ccc(OC(=O)c2ccccc2O)cc1,inhibition,[1],-0.86%
same,score,[2],0.55
same,rescue above control,[3],4.5
same,cytochrome c release ratio,[4],1.29
same,inhibition of aggregation,[5],92.3%
same,glutamate uptake change,[6],0.86%
same,inclusion score,[7],2
same,aggregation suppression score,[8],0.54
same,parasite load remaining,[9],50.3% (inactive)
same,viability,[9],71.4%
same,inhibition,[10],-12.6% (inactive)
same,red/green cell ratio (normalised),[11],0.93 (inactive)
same,normalised cell number,[11]; [15],1.16
same,normalised cell number,[11]; [16],1.08
same,remaining NAD,[12],10 nM (inactive)
same,luciferase signal,[13],40 AU (inactive)
NC[C@@H]1CC[C@@H](N)[C@@H](O[C@H]2[C@H](O)[C@@H](O[C@H]3O[C@H](CO)[C@@H](O)[C@H](N)[C@H]3O)[C@H](N)C[C@@H]2N)O1,inhibition,[10],-2.83% (inactive)
same,red/green cell ratio (normalised),[11],1.19 (inactive)
same,normalised cell number,[11]; [15],0.9
same,normalised cell number,[11]; [16],1.07
same,remaining NAD,[12],10 nM (inactive)
COc1cc(-c2coc3cc(OC)c(OC)c(OC)c3c2=O)cc(OC)c1OC,inhibition,[10],12.5% (inactive)
same,red/green cell ratio (normalised),[11],1.13 (inactive)
same,normalised cell number,[11]; [15],0.98
same,normalised cell number,[11]; [16],1.1
same,luciferase signal,[13],100 AU (inactive)
COc1c(CC(=O)c2cc3c(cc2O)OC(C)(C)C(O)C3)ccc2c1C=CC(C)(C)O2 (stereo unspecified),inhibition,[10],5.33% (inactive)
same,red/green cell ratio (normalised),[11],0.66 (inactive)
same,normalised cell number,[11]; [15],1.48
same,normalised cell number,[11]; [16],0.97
same,luciferase signal,[13],40 AU (inactive)
COc1ccc2c(c1)OCc1c-2oc2cc(OC)ccc12,inhibition,[10],2.98% (inactive)
same,red/green cell ratio (normalised),[11],0.82 (inactive)
same,normalised cell number,[11]; [15],1.14
same,normalised cell number,[11]; [16],0.93
same,luciferase signal,[13],96 AU (inactive)
O=c1c(O)c(-c2ccccc2)oc2cc(O)ccc12,inhibition,[10],-10.2% (inactive)
same,red/green cell ratio (normalised),[11],0.89 (inactive)
same,normalised cell number,[11]; [15],0.98
same,normalised cell number,[11]; [16],0.88
same,luciferase signal,[13],264 AU (inactive)
C=C1C(=O)O[C@@H]2C[C@@]3(C)CCC[C@H](C)C3=C[C@H]12,inhibition,[10],8.8% (inactive)
same,red/green cell ratio (normalised),[11],1.12 (inactive)
same,normalised cell number,[11]; [15],0.81
same,normalised cell number,[11]; [16],0.9
same,luciferase signal,[13],84 AU (inactive)
CC1(C)CC2C1CCC1(C)OC1CCC2(C)O (stereo unspecified),inhibition,[10],19.1% (inactive)
same,red/green cell ratio (normalised),[11],1.05 (inactive)
same,normalised cell number,[11]; [15],0.98
same,normalised cell number,[11]; [16],1.02
same,luciferase signal,[13],620 AU (active)
C=C(C)C1CC=C(CO)CC1 (stereo unspecified),inhibition,[10],1.85% (inactive)
same,red/green cell ratio (normalised),[11],1.04 (inactive)
same,normalised cell number,[11]; [15],0.95
same,normalised cell number,[11]; [16],0.99
same,luciferase signal,[13],68 AU (inactive)
C#CCCCCCCCCCCCC(O)CC(O)CO (stereo unspecified),inhibition,[10],6.35% (inactive)
same,red/green cell ratio (normalised),[11],0.88 (inactive)
same,normalised cell number,[11]; [15],0.94
same,normalised cell number,[11]; [16],0.82
same,luciferase signal,[13],52 AU (inactive)
O=C(O)c1cccc(O)c1O,inhibition,[10],4.23% (inactive)
same,red/green cell ratio (normalised),[11],0.96 (inactive)
same,normalised cell number,[11]; [15],1.23
same,normalised cell number,[11]; [16],1.19
same,luciferase signal,[13],20 AU (inactive)
